PubChem BioAssay
Several values for one entry are separate records, joined by “and”; a condition that tells them apart may be missing. Equal entries are not always repeated. Activity calls are given as the source filed them.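 The calls were made as follows, unless noted: active = compounds whose cell count with miR-34 switched on is under 0.7 times the count with it off; inactive = the rest.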

What was measured:
[1] = viability loss with induced miR-34 in A549 – imaging, A549 dox-inducible miR-34, nuclei and caspase counts, primary screen (AID 1347080); settings: A549 miR-34 inducible, Hoechst nuclei count, 48 h
[2] = MELAS cybrid and Rieske KO viability enhancers – cell-based, MELAS cybrids, Rieske KO mouse fibroblasts, CellTiter-Glo, primary screen (AID 1508586;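 active = mean z-score across replicates of 1.96 or higher in either the MELAS or the Rieske mutant cell line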;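 also: z relative to plate mean and SD of compound and empty wells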); settings: low glucose
[3] = stronger effect = lower value, cell number ratio, induced over uninduced
[4] = measured here: relative caspase fold change +Dox/-Dox
[5] = measured here: total cells with miR-34 induction, stronger effect = lower value
[6] = measured here: total cells without miR-34 induction
[7] = MELAS cybrid survival, CellTiter-Glo 48 h, stronger effect = higher value
[8] = Rieske KO mouse fibroblast survival, CellTiter-Glo 72 h
Also: test concentration not given here.

SMILES | fold change [1, 3] | fold change [1, 4] | cell count [1, 5] | cell count [1, 6] | z-score [2, 7] | z-score [2, 8]
CCC1=CC2CN(C1)Cc1c([nH]c3ccccc13)[C@@](C(=O)OC)(c1cc3c(cc1OC)N(C)[C@@H]1[C@@]34CCN3CC=C[C@@](CC)(C(OC(C)=O)[C@]1(O)C(=O)OC)[C@@H]34)C2 (stereo not given in full) | 1.11 (inactive) | 0.608 | 1810 | 1620 | 2.06 (active) | -0.337
CC(=Cc1ccccc1)C=C1SC(=S)N(CC(=O)O)C1=O | 0.909 (inactive) | 0.759 | 8290 | 9130 | -0.0963 (inactive) | 0.707
CC(=O)C1CC[C@H]2[C@@H]3CC=C4CC(O)CC[C@]4(C)[C@@H]3CC[C@]12C (stereo not given in full) | 0.983 (inactive) | 0.867 | 7780 | 7910 | -0.328 (inactive) | 0.251
COC1C(=O)[C@]2(C)C(OC)C[C@H]3OC[C@@]3(OC(C)=O)[C@H]2C(OC(=O)c2ccccc2)[C@@]2(O)CC(OC(=O)C(O)C(NC(=O)OC(C)(C)C)c3ccccc3)C(C)=C1C2(C)C (stereo not given in full) | 1.03 (inactive) | 0.843 | 2690 | 2620 | 1.6 (inactive) | -0.148
CC1OC(Oc2c(-c3cc(O)c(O)c(O)c3)oc3cc(O)cc(O)c3c2=O)C(O)C(O)C1O (stereo not given) | 0.976 (inactive) | 1.01 | 8230 | 8430 | -0.43 (inactive) | -0.277
O=C(Nc1ncc(SCCN2CCCC2)s1)[C@]1(c2ccc(S(=O)(=O)C3CC3)cc2)CC1C1CCCCC1 (stereo not given in full) | 0.954 (inactive) | 1.22 | 5020 | 5260 | -0.306 (inactive) | -0.0398
Nc1ncnc2c1ncn2C1OC(CO)C(O)C1O (stereo not given) | 0.838 (inactive) and 0.824 (inactive) | 0.867 and 1.17 | 6490 and 8470 | 7740 and 10300 | -0.00177 (inactive) and -0.197 (inactive) | -2.04 and 0.972
CC1O[C@@H](OC2C(O)C[C@H](OC3C(O)C[C@H](OC4CC[C@@]5(C)[C@H](CC[C@@H]6[C@H]5CC(O)[C@]5(C)C(C7=CC(=O)OC7)CC[C@]65O)C4)OC3C)OC2C)CC(O)C1O (stereo not given in full) | 0.837 (inactive) | 0.829 | 400 | 478 | 0.348 (inactive) | -0.197
C=C1CCC(O)CC1=CC=C1CCC[C@@]2(C)[C@H]1CC[C@H]2C(C)CCCC(C)(C)O (stereo not given in full) | 0.933 (inactive) | 0.682 | 7650 | 8200 | -0.475 (inactive) | 0.00368
O=C(COc1ccc(C(=O)c2ccccc2)cc1)NC1CCN(Cc2ccccc2)CC1 | 0.922 (inactive) | 0.78 | 6930 | 7520 | -0.391 (inactive) | -0.791
CC(C)CN(CC(O)C(Cc1ccccc1)NC(=O)OC1CCOC1)S(=O)(=O)c1ccc(N)cc1 (stereo not given) | 0.88 (inactive) | 0.898 | 7780 | 8840 | -0.312 (inactive) | 0.463
CCCCC(F)(F)C(=O)CCC1C(O)CC(=O)C1CCCCCCC(=O)O (stereo not given) | 0.926 (inactive) | 0.726 | 8100 | 8740 | 0.0399 (inactive) | -0.0235
COc1ccc2cc1Oc1ccc(cc1)C[C@@H]1c3c(cc4c(c3Oc3cc5c(cc3OC)CCN(C)[C@@H]5C2)OCO4)CCN1C | 0.966 (inactive) | 1.15 | 4290 | 4440 | -0.206 (inactive) | -0.161
CNC1CN(c2ccc3c(=O)c(C(=O)O)cn(-c4nccs4)c3n2)CC1OC (stereo not given) | 1.31 (inactive) | 0.345 | 1410 | 1080 | 2.91 (active) | -1.95
Cc1cc(Cn2cnc3c2CC(C(=O)O)N(C(=O)C(c2ccccc2)c2ccccc2)C3)ccc1N(C)C (stereo not given) | 0.92 (inactive) | 0.34 | 8010 | 8710 | 0.9 (inactive) | -1.41
Cc1ccc(C(=O)NCCCCCC(=O)Nc2ccccc2N)cc1 | 0.986 (inactive) | 0.44 | 4890 | 4960 | -0.614 (inactive) | -2
COc1cc(C=CC(=O)C=C(O)C=Cc2ccc(O)c(OC)c2)ccc1O | 0.901 (inactive) | 0.689 | 8110 | 9000 | -0.431 (inactive) | 0.0298
Cc1ccc(S(=O)(=O)C=CC#N)cc1 | 0.909 (inactive) | 0.678 | 7140 | 7850 | -0.499 (inactive) | -0.608
NC(=O)c1ncn(C2OC(CO)C(O)C2O)c1N (stereo not given) | 0.801 (inactive) | 0.953 | 7500 | 9360 | 0.179 (inactive) | 0.0953
COc1cc(C=CC(=O)N2CCN(CC(=O)N3CCCC3)CC2)cc(OC)c1OC | 0.989 (inactive) | 0.412 | 8470 | 8570 | -0.177 (inactive) | -0.0197

SMILES | fold change [1, 3] | fold change [1, 4] | cell count [1, 5] | cell count [1, 6] | z-score [2, 7] | z-score [2, 8]
COCCOC(=O)C1=C(C)NC(C)=C(C(=O)OCC=Cc2ccccc2)C1c1cccc([N+](=O)[O-])c1 (stereo not given) | 1.06 (inactive) | 0.275 | 6590 | 6240 | -0.669 (inactive) | 0.105
N#Cc1ccc2[nH]c(O)c(-c3ccc(CN4CCOCC4)cn3)c2c1 | 0.757 (inactive) | 0.717 | 2200 | 2900 | 1.12 (inactive) | -0.87
O=C(Oc1cc(S(=O)(=O)c2ccccc2)ccc1[N+](=O)[O-])c1ccc(Cl)cc1 | 0.897 (inactive) | 0.914 | 8540 | 9520 | -0.507 (inactive) | -2.16
CC1CCN(CCC2CCCN2S(=O)(=O)c2cccc(O)c2)CC1 (stereo not given) | 0.96 (inactive) | 0.546 | 7750 | 8080 | -0.371 (inactive) | -0.0766
O=C(Nc1cc(C(F)(F)F)ccc1N1CCCCC1)c1ccncc1 | 0.916 (inactive) | 0.317 | 7440 | 8120 | -0.391 (inactive) | 1.41
Cc1cc(N2CCOCC2)cc2[nH]c(-c3c(NCC(O)c4cccc(Cl)c4)cc[nH]c3=O)nc12 (stereo not given) | 1.08 (inactive) | 0.775 | 928 | 858 | -0.143 (inactive) | -0.73
OC(CC1c2ccccc2-c2cncn21)C1CCCCC1 (stereo not given) | 0.992 (inactive) | 0.351 | 8340 | 8410 | -0.436 (inactive) | -0.0844
CCC(NC(=O)C(C)NC)C(=O)N1CC(O)CC1Cc1c(-c2[nH]c3cc(F)ccc3c2CC2CC(O)CN2C(=O)C(CC)NC(=O)C(C)NC)[nH]c2cc(F)ccc12 (stereo not given) | 0.946 (inactive) | 0.86 | 9020 | 9540 | -0.425 (inactive) | -0.265
C=C[C@@]1(C)CC(OC(=O)CSC2C[C@H]3CC[C@@H](C2)N3C)[C@]2(C)C(C)CC[C@]3(CCC(=O)[C@H]32)C(C)C1O (stereo not given in full) | 0.984 (inactive) | 1.2 | 7780 | 7910 | 2.23 (active) | 5.36
COc1ccc(C2CC(=O)c3c(O)cc(OC4OC(COC5OC(C)C(O)C(O)C5O)C(O)C(O)C4O)cc3O2)cc1O (stereo not given) | 0.944 (inactive) and 0.996 (inactive) | 0.804 and 0.887 | 9100 and 9620 | 9630 and 9660 | -0.317 (inactive) and -0.329 (inactive) | 0.0192 and 0.287
Cc1cc(C=C2SC(=S)NC2=O)c(C)n1-c1cccnc1 | 0.889 (inactive) | 0.503 | 7760 | 8720 | -0.359 (inactive) | -0.24
N#CCC(C1CCCC1)n1cc(-c2ncnc3[nH]ccc23)cn1 (stereo not given) | 1.03 (inactive) and 0.94 (inactive) | 0.563 and 1.09 | 8730 and 7580 | 8490 and 8060 | -0.347 (inactive) and -0.642 (inactive) | 0.0258 and -0.766
CC1(C)SC2C(NC(=O)C(C(=O)O)c3ccsc3)C(=O)N2C1C(=O)O (stereo not given) | 0.763 (inactive) | 0.814 | 7330 | 9600 | -0.203 (inactive) | -0.146
CC(C)c1c(C(=O)Nc2ccccc2)c(-c2ccccc2)c(-c2ccc(F)cc2)n1CCC(O)CC(O)CC(=O)O (stereo not given) | 1.21 (inactive) | 0.989 | 5220 | 4330 | 0.917 (inactive) | -1.34
N#CC(=C1SCC(c2ccc(Cl)cc2Cl)S1)n1ccnc1 (stereo not given) | 0.898 (inactive) | 1.64 | 8130 | 9050 | -0.162 (inactive) | -0.0913
O=C(C=Cn1cnc(-c2cc(C(F)(F)F)cc(C(F)(F)F)c2)n1)NNc1cnccn1 | 1.07 (inactive) | 0.543 | 2320 | 2170 | -0.213 (inactive) | -7.28
C=CC(C)(O)CCC1[C@@]2(C)CCCC(C)(C)C2CC[C@@]1(C)O (stereo not given in full) | 0.916 (inactive) | 0.879 | 8210 | 8970 | -0.292 (inactive) | -0.0842
O=C(CCCS)NC1CCN(C(=O)COc2ccc(Cl)cc2Cl)CC1 | 0.885 (inactive) | 0.313 | 7910 | 8940 | -0.37 (inactive) | 1.05
CC1CC[C@H]2C(C)C(O)O[C@H]3O[C@@]4(C)CC[C@@H]1[C@]32OO4 (stereo not given in full) | 0.953 (inactive) | 0.983 | 4540 | 4770 | -0.379 (inactive) | 0.102
CCN=C1N[C@@H]2C(O)C(O)C(CO)O[C@@H]2S1 (stereo not given in full) | 0.935 (inactive) | 0.487 | 8710 | 9320 | -0.533 (inactive) | -0.988
